Experimental data from PubChem BioAssay (EPA / NIEHS).
Calls of active or inactive are those of the source. The calls were made as follows: active = hit-call score of the fitted dose curve at least 0.9, where 1 is the maximum; inactive = score below 0.9.

These molecules were tested against Transcription factor E2F1 (Homo sapiens) (UniProt Q01094) (assay: ATG_E2F_CIS: Attagene CIS-FACTORIAL HepG2 Assay for human E2F Transcription Factor 1 (AID 2282935)). Settings: HepG2 Attagene cis-reporter, E2F reporter RNA transcripts; actives raise or lower the signal.
Sequence of Transcription factor E2F1 (Homo sapiens) (Q01094 whole entry, looked up): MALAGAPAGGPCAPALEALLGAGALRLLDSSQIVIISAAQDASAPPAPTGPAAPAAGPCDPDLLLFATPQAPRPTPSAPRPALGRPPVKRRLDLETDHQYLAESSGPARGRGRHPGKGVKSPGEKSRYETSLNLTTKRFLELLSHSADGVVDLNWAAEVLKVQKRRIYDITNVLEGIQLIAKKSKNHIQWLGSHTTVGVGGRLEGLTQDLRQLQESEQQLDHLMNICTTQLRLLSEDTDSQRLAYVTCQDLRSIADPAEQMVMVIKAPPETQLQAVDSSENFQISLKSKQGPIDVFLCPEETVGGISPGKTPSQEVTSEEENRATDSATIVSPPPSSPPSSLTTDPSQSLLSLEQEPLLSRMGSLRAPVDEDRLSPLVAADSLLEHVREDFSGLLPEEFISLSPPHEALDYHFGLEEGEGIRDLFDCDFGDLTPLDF
Description: ATG_CIS is a cell-based, multiplexed-readout assay that uses HepG2, a human liver cell line, with measurements taken at 24 hours after chemical dosing in a 24-well plate.ATG_E2F_CIS is one of 52 assay component(s) measured or calculated from the ATG_CIS assay. It is designed to make measurements of mRNA induction, a form of inducible reporter, as detected with fluorescence intensity signals by Reverse transcription polymerase chain reaction (RT-PCR) and Capillary electrophoresis technology.Data from the assay component ATG_E2F_CIS was analyzed into 1 assay endpoint. This assay endpoint, ATG_E2F_CIS, was analyzed with bidirectional fitting relative to DMSO as the negative control and baseline of activity. Using a type of inducible reporter, measures of mRNA for gain or loss-of-signal activity can be used to understand the reporter gene at the transcription factor-level as they relate to the gene E2F1. Furthermore, this assay endpoint can be referred to as a primary readout, because this assay has produced multiple assay endpoints where this one serves a reporter gene function. To generalize the intended target to other relatable targets, this assay endpoint is annotated to the dna binding intended target family, where the subfamily is E2F transcription factor.
Human liver HepG2 cells are transiently transfected with multiple reporter transcription units (MRTUs) in 6-well plates using FuGene 6 reagent (Roche; 3 ml FuGene/1 mg DNA). The MRTU constructs are regulated by a cis-regulating element (promoter). […] A major difference between the CIS and TRANS system is that in CIS activities of endogenous TFs are measured, whereas the TRANS assay evaluates changes in activities of exogenous, chimeric NR-Gal4 proteins. […] At the end of 24 hour incubation, total RNA was isolated using TriZol reagent (Invitrogen). The isolated RNA is then reverse-transcribed using oligo(dT) primer and Mo-MLV reverse transcriptase (Invitrogen) with DNAse I (Ambion) treatment for 30 min. The one-tenth of the produced cDNA was amplified by PCR using Taq DNA polymerase (Invitrogen) and two reporter sequence-specific primers. The PCR products were fluorescently labeled by primer extension with 6-arboxyfluorescein (6-FAM) 5'-labeled reporter sequence-specific primer (2 min at 95 C, 20 s at 68 C and 10 min at 72 C) and these products were digested with 5U of HpaI (New England Biolabs) for 2h at 37 C. The fragments were purified using Qiaquick PCR columns (Qiagen), analyzed on an ABI 3130xL genetic analyzer (Applied Biosystems) with peak positions identified by using a set of X-rhodamine (ROX)-labeled MapMarker1000 molecular weight standards (BioVentures). The raw capillary electrophoresis data was processed using Attagraph software (Attagene).
With CC(=O)/C=C/C1=C(C)CCCC1(C)C the outcome was “inactive”. With CCOC(=S)SSC(=S)OCC the outcome was “inactive”. In the case of O=c1[nH]c(=O)n([C@H]2CCCO2)cc1F, the outcome is reported as “inactive”. CCC(C(=O)NC(N)=O)c1ccccc1 (stereo not given) was tested, and the outcome was “inactive”. With CCCC/C=C\CCCCCCCCCC=O the outcome was “inactive”. In the case of CC1(C)[C@H](C(=O)OCc2cccc(Oc3ccccc3)c2)[C@@H]1C=C(Cl)Cl, the outcome is reported as “inactive”. COC(=O)c1ccc(C)cc1 was tested, and the outcome was “inactive”. With CCN(CC)CCOC(=O)c1ccc(N)cc1 the outcome was “inactive”. With O=C(O)c1ccc([N+](=O)[O-])cc1 the outcome was “inactive”. CNCCO was tested, and the outcome was “inactive”. Cc1ccc(C(=O)O)o1 was tested, and the outcome was “inactive”. For OC1C(O)C(O)C(O)C(O)C1O (stereo not given), the outcome was “inactive”. In the case of CC1(C)[C@H]2CC[C@]1(C)[C@H](O)C2, the outcome is reported as “inactive”. For CC(C)(C)c1cc(CCC(=O)NN)cc(C(C)(C)C)c1O, the outcome was “inactive”. In the case of Clc1nc(C(Cl)(Cl)Cl)c(Cl)c(Cl)c1Cl, the AC50 is reported as 22.6 µM (active). For CC(=O)OCCC(C)CC(C)(C)C (stereo not given), the outcome was “inactive”. With CCCCCCCCCCCCCC(=O)O the outcome was “inactive”. O=C1CCc2ccccc2O1 was tested, and the outcome was “inactive”. CC1(C)[C@@H]2CC[C@@]1(C)[C@H](O)C2 was tested, and the outcome was “inactive”. With CCCOCC(C)O (stereo not given) the outcome was “inactive”. For CCCCO, the outcome was “inactive”. In the case of Nc1cc(Cl)c(O)c(Cl)c1, the outcome is reported as “inactive”. For C/C=C(\C)C(=O)OCc1ccccc1, the outcome was “inactive”. COc1cccc(OC)c1 was tested, and the outcome was “inactive”. O=C(Cl)c1cccc(C(=O)Cl)c1 was tested, and the outcome was “inactive”. With C=CC(C)(O)CCC=C(C)CCC=C(C)C (stereo not given) the outcome was “inactive”. For C=C[Si](OCC)(OCC)OCC, the outcome was “inactive”. In the case of CCC(O)CO (stereo not given), the outcome is reported as “inactive”. In the case of Cc1ccc(O)c(C(C)(C)C)c1, the outcome is reported as “inactive”. For CC(=O)Nc1ccccc1O, the outcome was “inactive”. For CCCCOCCOCCSC#N, the outcome was “inactive”. In the case of COC(C)CCO (stereo not given), the outcome is reported as “inactive”. With CCOC(=O)c1ccccc1OC the outcome was “inactive”. With CCCCCCOC(=O)CCCCC the outcome was “inactive”. With CC(=O)OCc1ccc2c(c1)OCO2 the outcome was “inactive”. For CC(C)(C)C(=O)c1ccccc1, the outcome was “inactive”. For C=CCOc1nc(OCC=C)nc(OCC=C)n1, the outcome was “inactive”. O=C[C@@H](O)[C@H](O)[C@H](O)CO was tested, and the outcome was “inactive”. CCCC(=O)c1cc(O)c(O)cc1O was tested, and the outcome was “inactive”. With O=C(Oc1ccccc1)c1ccc(O)cc1 the outcome was “inactive”.
